Screening data from PubChem BioAssay.
Sampled rows, rich in hits. Any-hit rate of the full collection: about 2.1%.
PD-1 reverse act – activators reversing PD-1 mediated T-cell inhibition. primary human CD4 T cells, PD-L1 beads, CellTiter-Glo 96 h. activation, % (concentration not given with the values). 29,000 tested, under 10 active. AID 2316; call rule not given here
ROS inducer – raises reactive oxygen species in U2OS cancer cells. ROS induction (% of piperlongumine), % at 10 µM. 46,000 compounds, 2% hits. U2OS ROS induction, H2DCF-DA fluorescence; in the data active = ROS induction above about 79%, passing the limit was not always enough; inconclusive = no clear call, values can overlap the other calls
YB-1 expr inh – YB-1 expression inhibition. AID 434959. U2OS, qRT-PCR YB-1 vs CDIP delta delta Cp, 16 h; hits give high values; zero = DMSO, each unit about twofold. delta delta Cp (YB-1 minus CDIP) (test concentration not listed). 30,000 compounds, 0.37% hits;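 active = delta delta Cp rounded down to an integer at or above 3, about 3 SD of DMSO wells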;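 also: higher means less YB-1 transcript or more CDIP transcript relative to DMSO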
Hits are given with their value; n = inactive; u = inconclusive; x = not tested or not shown.

SMILES	PD-1 reverse act	ROS inducer	YB-1 expr inh
COc1ccc([Si](C)(C)[C@@H]2[C@@H](CCn3cc(CCO)nn3)O[C@]3(C(=O)N(Cc4ccc(N5CCC5=O)cc4)c4ccccc43)[C@H]2C)cc1	x	n	n
CC(=O)Oc1ccc(-c2coc3cc(OC(C)=O)cc(OC(C)=O)c3c2=O)cc1	n	n	n
COc1ccc([Si](C)(C)[C@H]2[C@H](CCn3cc(CCO)nn3)O[C@@]3(C(=O)N(Cc4ccc(N5CCC5=O)cc4)c4ccccc43)[C@@H]2C)cc1	x	80	n
O=C(CC(Sc1ccccc1C(=O)O)c1ccc(F)cc1)c1ccc(F)cc1 (stereo not drawn)	n	n	n
Cc1ccc(S(=O)(=O)N(C)C[C@@H]2Oc3ccc(NS(=O)(=O)c4ccccc4)cc3CC(=O)N([C@H](C)CO)C[C@@H]2C)cc1	n	130	n
CCCc1cc(-n2cnc3ccccc32)n2c(nc3ccccc32)c1C#N	x	n	x
COC(=O)CCn1c(=O)c2cccn2c2ccccc21	x	n	x
Cc1cc(C)c(NC(=O)CN(c2cccc(Br)c2)S(C)(=O)=O)c(C)c1	n	n	x
Cc1ccc(CSc2nnc(-n3c(=O)c(C#N)cc4c(=O)n5ccccc5nc43)s2)cc1	x	189.1	x
Cc1ccc2c(c1)c1nc3ccccc3nc1n2CCN1CCOCC1	n	78	x
COc1cc(/C=C/C(=O)OC2C(COC(=O)c3cc(OC)c(OC)c(OC)c3)OC(OC3(CO)OC(CO)C(O)C3O)C(O)C2O)cc(OC)c1OC (stereo not drawn)	n	n	n
C=CCNC(=O)[C@@H]1[C@H]2C(=O)O[C@H](c3ccccc3)[C@H](c3ccccc3)N2[C@H](c2ccccc2OCCO)[C@@]12C(=O)Nc1ccc(C#CCC(C(=O)OC)C(=O)OC)cc12	x	191.7	n
Cc1ccccc1NC(=O)Cn1cnc2sc(C)c(C)c2c1=O	n	n	x
N#CC1=C(N)C(C#N)(C#N)C2(C(=O)N(Cc3ccccc3)c3ccccc32)C2CCCC=C12 (stereo not drawn)	n	127	n
Cc1cccc(CN(C)C[C@@H]2Oc3ncc(-c4cccc(C(F)(F)F)c4)cc3C(=O)N([C@H](C)CO)C[C@@H]2C)c1	x	104	n
C=CCN1C(=O)/C(=C/c2cn(C(C)CC)c3ccccc23)C(=O)NC1=S (stereo not drawn)	n	n	n
CCCN1CC=C2C(C#N)=C(N)C(C#N)(C#N)C3(C(=O)Nc4ccccc43)C2C1 (stereo not drawn)	n	n	n
C[C@@H]1CN([C@H](C)CO)C(=O)Cc2cc(NS(=O)(=O)c3ccc(F)cc3)ccc2O[C@H]1CN(C)Cc1ccc(C(F)(F)F)cc1	n	207.1	n
N#CCSc1nc(C2CC2)cc(-c2ccc(F)cc2)c1C(N)=O	x	n	x
C[C@@H]1CCCCO[C@@H](CN(C)Cc2ccc(C(F)(F)F)cc2)[C@@H](C)CN([C@H](C)CO)C(=O)c2cc(NC(=O)CCC(F)(F)F)ccc2O1	n	155	n
C[C@@H]1CN([C@H](C)CO)C(=O)Cc2cc(NS(=O)(=O)c3ccc(F)cc3)ccc2O[C@@H]1CN(C)Cc1ccc(Oc2ccccc2)cc1	n	n	n
O=C(CCCCCCC(=O)N/N=C\c1cccc(Br)c1)NO	x	n	n
COc1cc(C2NC(=S)NC(C)=C2C(=O)Nc2ccccc2Cl)ccc1OCC#N (stereo not drawn)	n	103	x
C[C@@H]1CN([C@H](C)CO)C(=O)Cc2cc(NC(=O)Nc3ccc4c(c3)OCO4)ccc2O[C@H]1CN(C)CC1CC1	n	128	n
CNC(=O)c1ccc(OC(C)=O)cc1	x	n	x
SMILES	PD-1 reverse act	ROS inducer	YB-1 expr inh
COc1ccc(-c2cc(=O)c3ccccc3o2)cc1	x	n	n
C[C@@H]1CCCCO[C@@H](CN(C)S(=O)(=O)c2cccs2)[C@@H](C)CN([C@H](C)CO)C(=O)c2cc(NS(=O)(=O)c3ccc(F)cc3)ccc2O1	n	101.7	n
COc1ccc(CC(=O)c2ccc(O)cc2O)cc1	x	n	n
O=[N+]([O-])c1ccc(OCc2nc(-c3ccncc3)no2)cc1	n	n	x
COc1ccc(CN(C)C[C@H]2OCCCC[C@@H](C)Oc3ccc(NC(=O)Nc4ccc(OC)cc4)cc3C(=O)N([C@H](C)CO)C[C@@H]2C)cc1	n	121.9	n
C[C@@H]1CCCCO[C@@H](CN(C)C(=O)Nc2cccc3ccccc23)[C@@H](C)CN([C@H](C)CO)C(=O)c2cc(NC(=O)Nc3cccc4ccccc34)ccc2O1	n	n	n
CCn1c(C)nc2c(=O)oc3ccccc3c21	n	n	n
C[C@@H]1CN([C@@H](C)CO)C(=O)Cc2cc(NS(=O)(=O)c3ccc(F)cc3)ccc2O[C@@H]1CN(C)Cc1ccc(C(F)(F)F)cc1	n	n	n
C[C@H]1CN([C@@H](C)CO)C(=O)c2cc(NS(=O)(=O)c3ccc(Cl)cc3)ccc2O[C@@H]1CN(C)Cc1ccc(C(F)(F)F)cc1	n	80.6	n
Cc1nn(CC(=O)Nc2ccc(F)cc2)c(C)c1[N+](=O)[O-]	n	n	x
CCN(CC)C(=O)Cn1cc(SCC(N)=O)c2ccccc21	x	n	x
C[C@H]1CN([C@@H](C)CO)C(=O)c2cccc(NC(=O)c3cnccn3)c2O[C@H]1CN(C)Cc1ccc(-c2ccccc2)cc1	n	n	n
O=C(c1ccccc1Cl)N1CCN(c2ccc([N+](=O)[O-])c(NCc3cccnc3)c2)CC1	n	79	x
C[C@@H]1CN([C@@H](C)CO)C(=O)Cc2cc(NS(C)(=O)=O)ccc2O[C@@H]1CN(C)Cc1ccc(Cl)c(Cl)c1	n	104	n
COc1ccc(-c2nnc(SCC(=O)c3cccc([N+](=O)[O-])c3)n2C)cc1	n	n	x
COCCn1c(C)cc(C=C2C(=O)N(C)C(=S)N(C)C2=O)c1C	n	n	n
COc1ccc(OC)c(NC(=O)Cn2cnc3sc(C)c(-c4ccccc4)c3c2=O)c1	n	n	x
COc1cc(NC(=O)Cn2nnc(-c3ccccc3Cl)n2)cc(OC)c1OC	n	n	x
O=C(Nc1nc2nc(-c3ccccc3)cc(-c3ccccc3)n2n1)c1ccccc1	x	n	x
N#Cc1nc(-c2ccccc2Cl)oc1NCCCN1CCOCC1	n	n	x
N#CSCC(=O)C12CC3CC(CC(C3)C1)C2	n	n	n
C=CCNC(=O)[C@H]1[C@@H]2C(=O)O[C@@H](c3ccccc3)[C@@H](c3ccccc3)N2[C@@H](c2ccc(OCCO)cc2)[C@]12C(=O)Nc1ccc(C#CCC(C(=O)OC)C(=O)OC)cc12	x	157	n
C[C@H]1CN([C@@H](C)CO)C(=O)Cc2cc(NS(=O)(=O)c3cn(C)cn3)ccc2O[C@H]1CN(C)Cc1ccc(-c2ccccc2)cc1	n	95	n
CCc1ccccc1NC(=O)c1ccccc1S(=O)(=O)c1ccccc1[N+](=O)[O-]	n	n	x
O=C(NC1CCCC1)c1cc(-c2ccc(F)cc2)no1	x	n	x
CN/C(=C/[N+](=O)[O-])NCCSCc1csc(CN(C)C)n1	n	n	3.8
CN(C)CCCNc1ncnc(N)c1[N+](=O)[O-]	n	n	x
CCc1ccc(NS(=O)(=O)c2ccc3c(c2)SCC(=O)N3)cc1	x	n	x
C[C@H](CO)N1C[C@H](C)[C@H](CN(C)Cc2cccc(C(F)(F)F)c2)Oc2ncc(-c3ccccc3)cc2C1=O	x	n	n
CS(=O)(=O)c1scc(-c2cccs2)c1C#N	n	n	n
